# Assay results: ChEMBL document CHEMBL2218924, “A broad activity screen in support of a chemogenomic map for kinase signalling research and drug discovery” (Biochem J, 2013)
# Legend:
# [1] = target: T1, Serine/threonine-protein kinase DCLK2 (Homo sapiens) (UniProt Q8N568); conditions: at 10 µM
# T1 sequence (whole entry): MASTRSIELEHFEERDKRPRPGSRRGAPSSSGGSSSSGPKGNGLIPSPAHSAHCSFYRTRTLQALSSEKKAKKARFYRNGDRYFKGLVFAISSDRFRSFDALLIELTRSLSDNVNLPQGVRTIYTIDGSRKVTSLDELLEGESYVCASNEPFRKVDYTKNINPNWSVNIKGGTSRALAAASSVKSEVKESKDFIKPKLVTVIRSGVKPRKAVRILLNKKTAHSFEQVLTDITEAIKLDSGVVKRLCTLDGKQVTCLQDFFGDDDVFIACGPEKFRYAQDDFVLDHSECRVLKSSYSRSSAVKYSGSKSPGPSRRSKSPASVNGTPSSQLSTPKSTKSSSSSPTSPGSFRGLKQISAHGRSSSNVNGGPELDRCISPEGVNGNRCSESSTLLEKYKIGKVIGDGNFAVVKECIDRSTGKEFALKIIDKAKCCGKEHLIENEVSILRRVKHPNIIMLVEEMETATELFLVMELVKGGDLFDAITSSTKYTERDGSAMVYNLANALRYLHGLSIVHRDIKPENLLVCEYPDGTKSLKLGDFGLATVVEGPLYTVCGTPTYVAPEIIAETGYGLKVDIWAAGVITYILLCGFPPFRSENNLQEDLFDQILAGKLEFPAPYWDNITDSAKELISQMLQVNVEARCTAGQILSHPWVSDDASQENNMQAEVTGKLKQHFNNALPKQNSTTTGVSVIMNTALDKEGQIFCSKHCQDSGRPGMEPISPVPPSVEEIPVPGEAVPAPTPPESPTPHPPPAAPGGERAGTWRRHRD
# [2] = target: T2, Myotonin-protein kinase (Homo sapiens) (UniProt Q09013); conditions: at 1 µM
# T2 sequence (whole entry): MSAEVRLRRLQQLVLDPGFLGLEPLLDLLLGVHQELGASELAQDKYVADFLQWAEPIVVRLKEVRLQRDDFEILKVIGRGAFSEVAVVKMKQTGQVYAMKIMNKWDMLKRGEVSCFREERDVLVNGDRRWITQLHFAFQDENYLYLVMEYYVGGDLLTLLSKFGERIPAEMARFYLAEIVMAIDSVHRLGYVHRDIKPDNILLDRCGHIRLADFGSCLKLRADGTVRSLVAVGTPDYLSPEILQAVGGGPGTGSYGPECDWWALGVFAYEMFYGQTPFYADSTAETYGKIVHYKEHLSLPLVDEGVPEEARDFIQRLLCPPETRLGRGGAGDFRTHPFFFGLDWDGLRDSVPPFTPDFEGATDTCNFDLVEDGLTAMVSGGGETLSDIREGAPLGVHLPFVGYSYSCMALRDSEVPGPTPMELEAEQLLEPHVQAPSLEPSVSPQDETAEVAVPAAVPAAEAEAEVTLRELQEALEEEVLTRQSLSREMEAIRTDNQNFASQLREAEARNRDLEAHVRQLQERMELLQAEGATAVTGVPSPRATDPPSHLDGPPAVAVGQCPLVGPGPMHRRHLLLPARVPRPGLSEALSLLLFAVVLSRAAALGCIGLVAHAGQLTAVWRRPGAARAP
# [3] = target: T2, Myotonin-protein kinase (Homo sapiens); conditions: at 10 µM
# [4] = target: Death-associated protein kinase 2 (Homo sapiens) (UniProt Q9UIK4); conditions: at 1 µM
# Death-associated protein kinase 2 (Homo sapiens), sequence (Q9UIK4 whole entry, looked up): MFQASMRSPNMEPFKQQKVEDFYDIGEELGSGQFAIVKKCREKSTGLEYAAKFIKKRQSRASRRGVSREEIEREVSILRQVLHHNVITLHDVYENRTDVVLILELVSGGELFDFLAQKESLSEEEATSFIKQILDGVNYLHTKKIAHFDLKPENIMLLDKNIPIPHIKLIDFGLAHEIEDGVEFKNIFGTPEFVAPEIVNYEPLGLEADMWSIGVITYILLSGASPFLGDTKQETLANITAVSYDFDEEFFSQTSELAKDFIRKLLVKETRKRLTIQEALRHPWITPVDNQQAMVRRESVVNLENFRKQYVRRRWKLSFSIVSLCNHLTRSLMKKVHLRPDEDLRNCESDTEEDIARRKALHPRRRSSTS
# [5] = target: Death-associated protein kinase 2 (Homo sapiens) (UniProt Q9UIK4); conditions: at 10 µM
# [6] = target: T1, Serine/threonine-protein kinase DCLK2 (Homo sapiens); conditions: at 1 µM
# [7] = target: T3, Discoidin domain-containing receptor 2 (Homo sapiens) (UniProt Q16832); conditions: at 1 µM
# T3 sequence (whole entry): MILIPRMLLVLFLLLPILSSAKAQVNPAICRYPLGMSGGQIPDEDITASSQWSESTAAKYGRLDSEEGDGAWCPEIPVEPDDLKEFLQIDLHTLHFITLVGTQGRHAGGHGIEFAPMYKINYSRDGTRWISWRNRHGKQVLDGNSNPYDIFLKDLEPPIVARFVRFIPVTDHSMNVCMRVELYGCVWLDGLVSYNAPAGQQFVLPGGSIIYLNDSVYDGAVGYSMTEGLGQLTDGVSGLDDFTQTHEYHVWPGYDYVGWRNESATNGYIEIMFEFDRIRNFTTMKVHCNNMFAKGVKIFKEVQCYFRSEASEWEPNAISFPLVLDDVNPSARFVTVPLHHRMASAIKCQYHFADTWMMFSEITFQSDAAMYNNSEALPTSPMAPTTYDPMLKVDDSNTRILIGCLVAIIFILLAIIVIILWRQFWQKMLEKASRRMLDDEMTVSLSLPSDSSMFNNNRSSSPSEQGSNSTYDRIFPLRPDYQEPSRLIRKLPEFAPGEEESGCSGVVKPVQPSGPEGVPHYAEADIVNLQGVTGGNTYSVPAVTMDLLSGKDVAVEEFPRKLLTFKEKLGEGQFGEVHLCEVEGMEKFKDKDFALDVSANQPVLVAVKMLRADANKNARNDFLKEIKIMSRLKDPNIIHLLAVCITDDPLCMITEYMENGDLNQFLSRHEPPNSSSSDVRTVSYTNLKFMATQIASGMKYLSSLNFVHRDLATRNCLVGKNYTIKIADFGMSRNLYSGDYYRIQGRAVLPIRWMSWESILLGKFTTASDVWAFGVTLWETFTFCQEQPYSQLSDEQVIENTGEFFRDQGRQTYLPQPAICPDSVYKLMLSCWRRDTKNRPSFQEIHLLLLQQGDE
# [8] = target: T3, Discoidin domain-containing receptor 2 (Homo sapiens); conditions: at 10 µM
# [9] = target: T4, Serine/threonine-protein kinase 17A (Homo sapiens) (UniProt Q9UEE5); conditions: at 1 µM
# T4 sequence (whole entry): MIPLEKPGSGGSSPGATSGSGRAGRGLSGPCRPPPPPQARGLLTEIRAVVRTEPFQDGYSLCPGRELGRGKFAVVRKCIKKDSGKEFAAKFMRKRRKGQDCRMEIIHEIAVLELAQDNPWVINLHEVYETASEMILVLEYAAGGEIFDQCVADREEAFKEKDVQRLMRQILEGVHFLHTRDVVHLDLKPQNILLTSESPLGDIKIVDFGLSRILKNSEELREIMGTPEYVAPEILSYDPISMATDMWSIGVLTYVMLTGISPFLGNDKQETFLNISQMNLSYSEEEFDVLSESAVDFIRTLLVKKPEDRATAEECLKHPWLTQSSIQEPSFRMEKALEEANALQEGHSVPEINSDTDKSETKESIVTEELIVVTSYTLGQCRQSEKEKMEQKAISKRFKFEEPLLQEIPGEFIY
# [10] = target: T4, Serine/threonine-protein kinase 17A (Homo sapiens); conditions: at 10 µM
# [11] = target: T5, Ephrin type-A receptor 1 (Homo sapiens) (UniProt P21709); conditions: at 1 µM
# T5 sequence (whole entry): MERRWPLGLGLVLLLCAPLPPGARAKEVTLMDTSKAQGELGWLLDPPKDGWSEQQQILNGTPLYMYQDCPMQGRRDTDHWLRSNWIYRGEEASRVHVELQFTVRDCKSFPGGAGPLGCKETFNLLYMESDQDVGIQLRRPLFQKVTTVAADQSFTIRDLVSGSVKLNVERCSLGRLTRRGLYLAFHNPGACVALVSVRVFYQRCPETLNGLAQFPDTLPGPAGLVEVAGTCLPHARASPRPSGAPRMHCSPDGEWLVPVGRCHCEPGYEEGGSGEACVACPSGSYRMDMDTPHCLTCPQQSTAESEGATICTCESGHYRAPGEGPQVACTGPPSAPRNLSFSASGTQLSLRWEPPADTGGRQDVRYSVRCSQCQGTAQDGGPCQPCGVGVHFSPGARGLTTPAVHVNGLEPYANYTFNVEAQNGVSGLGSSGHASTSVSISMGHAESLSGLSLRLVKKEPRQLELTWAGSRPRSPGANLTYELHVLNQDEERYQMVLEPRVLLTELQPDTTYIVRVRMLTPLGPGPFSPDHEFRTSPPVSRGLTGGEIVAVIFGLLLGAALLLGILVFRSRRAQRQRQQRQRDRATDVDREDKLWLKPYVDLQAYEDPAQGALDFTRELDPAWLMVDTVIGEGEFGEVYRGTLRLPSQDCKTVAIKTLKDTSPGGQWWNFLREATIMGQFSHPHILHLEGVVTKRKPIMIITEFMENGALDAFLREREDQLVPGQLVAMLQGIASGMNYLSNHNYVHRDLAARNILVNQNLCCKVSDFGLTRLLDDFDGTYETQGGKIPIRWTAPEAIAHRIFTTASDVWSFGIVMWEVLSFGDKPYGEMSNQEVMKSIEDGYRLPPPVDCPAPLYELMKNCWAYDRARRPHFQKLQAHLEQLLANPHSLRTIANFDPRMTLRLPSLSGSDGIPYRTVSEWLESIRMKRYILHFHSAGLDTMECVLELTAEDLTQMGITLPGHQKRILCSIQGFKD
# [12] = target: T5, Ephrin type-A receptor 1 (Homo sapiens); conditions: at 10 µM
# [13] = target: Ephrin type-A receptor 2 (Homo sapiens) (UniProt P29317); conditions: at 1 µM
# Ephrin type-A receptor 2 (Homo sapiens), sequence (P29317 whole entry): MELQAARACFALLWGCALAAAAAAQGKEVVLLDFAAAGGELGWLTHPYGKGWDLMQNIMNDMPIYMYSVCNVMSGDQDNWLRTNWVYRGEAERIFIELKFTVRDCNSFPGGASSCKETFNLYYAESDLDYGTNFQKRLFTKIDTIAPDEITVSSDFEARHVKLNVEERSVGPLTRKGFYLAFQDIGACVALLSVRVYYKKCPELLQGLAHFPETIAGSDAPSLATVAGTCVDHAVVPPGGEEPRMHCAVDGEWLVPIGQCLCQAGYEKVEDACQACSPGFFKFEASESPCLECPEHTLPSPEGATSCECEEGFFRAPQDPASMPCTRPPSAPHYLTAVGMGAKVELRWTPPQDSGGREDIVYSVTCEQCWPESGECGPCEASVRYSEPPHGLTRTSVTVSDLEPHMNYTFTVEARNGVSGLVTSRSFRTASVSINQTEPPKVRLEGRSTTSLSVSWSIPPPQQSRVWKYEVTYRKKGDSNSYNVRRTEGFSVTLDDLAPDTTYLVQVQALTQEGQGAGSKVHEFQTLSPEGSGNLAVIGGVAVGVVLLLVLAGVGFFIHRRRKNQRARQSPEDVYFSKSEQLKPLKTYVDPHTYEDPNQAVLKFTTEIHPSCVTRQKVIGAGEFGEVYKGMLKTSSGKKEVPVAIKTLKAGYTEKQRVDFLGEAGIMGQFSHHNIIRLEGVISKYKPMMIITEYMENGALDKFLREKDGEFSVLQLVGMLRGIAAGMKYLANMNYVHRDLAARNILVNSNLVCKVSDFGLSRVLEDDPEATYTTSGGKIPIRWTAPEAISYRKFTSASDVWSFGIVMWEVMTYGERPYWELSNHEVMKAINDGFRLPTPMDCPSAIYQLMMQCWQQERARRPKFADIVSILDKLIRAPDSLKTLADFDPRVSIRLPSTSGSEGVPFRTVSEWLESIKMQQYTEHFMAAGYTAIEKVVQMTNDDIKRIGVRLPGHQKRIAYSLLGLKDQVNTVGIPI
# [14] = target: Ephrin type-A receptor 2 (Homo sapiens) (UniProt P29317); conditions: at 10 µM
# [15] = target: T6, Ephrin type-A receptor 3 (Homo sapiens) (UniProt P29320); conditions: at 1 µM
# T6 sequence (whole entry): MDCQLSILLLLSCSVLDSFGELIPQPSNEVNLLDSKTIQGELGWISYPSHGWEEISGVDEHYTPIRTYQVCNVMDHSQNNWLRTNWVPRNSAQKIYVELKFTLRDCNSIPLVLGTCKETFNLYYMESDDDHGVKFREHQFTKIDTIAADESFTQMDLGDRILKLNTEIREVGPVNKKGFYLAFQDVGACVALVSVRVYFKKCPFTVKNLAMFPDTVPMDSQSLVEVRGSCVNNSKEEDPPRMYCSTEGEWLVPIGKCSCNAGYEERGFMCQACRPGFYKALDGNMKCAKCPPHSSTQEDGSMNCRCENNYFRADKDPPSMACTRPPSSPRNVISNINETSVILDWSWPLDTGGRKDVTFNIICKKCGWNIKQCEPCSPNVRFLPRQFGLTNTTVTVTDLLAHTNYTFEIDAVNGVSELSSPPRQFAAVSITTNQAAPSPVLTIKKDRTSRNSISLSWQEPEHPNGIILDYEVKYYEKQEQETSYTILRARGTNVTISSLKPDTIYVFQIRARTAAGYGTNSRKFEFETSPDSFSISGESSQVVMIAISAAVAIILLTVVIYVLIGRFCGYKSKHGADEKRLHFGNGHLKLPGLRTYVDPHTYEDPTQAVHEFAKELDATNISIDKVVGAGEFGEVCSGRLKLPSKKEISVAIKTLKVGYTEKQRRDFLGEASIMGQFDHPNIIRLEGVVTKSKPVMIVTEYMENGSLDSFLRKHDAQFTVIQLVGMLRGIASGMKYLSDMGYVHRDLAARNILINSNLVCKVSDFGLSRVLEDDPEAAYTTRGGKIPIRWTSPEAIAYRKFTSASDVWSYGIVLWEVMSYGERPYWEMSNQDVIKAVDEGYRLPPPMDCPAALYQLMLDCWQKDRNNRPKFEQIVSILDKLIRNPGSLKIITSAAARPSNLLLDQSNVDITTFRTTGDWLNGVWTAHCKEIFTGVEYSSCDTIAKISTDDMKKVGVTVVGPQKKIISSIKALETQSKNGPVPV
# [16] = target: T7, Dual specificity tyrosine-phosphorylation-regulated kinase 2 (Homo sapiens) (UniProt Q92630); conditions: at 1 µM
# T7 sequence (whole entry): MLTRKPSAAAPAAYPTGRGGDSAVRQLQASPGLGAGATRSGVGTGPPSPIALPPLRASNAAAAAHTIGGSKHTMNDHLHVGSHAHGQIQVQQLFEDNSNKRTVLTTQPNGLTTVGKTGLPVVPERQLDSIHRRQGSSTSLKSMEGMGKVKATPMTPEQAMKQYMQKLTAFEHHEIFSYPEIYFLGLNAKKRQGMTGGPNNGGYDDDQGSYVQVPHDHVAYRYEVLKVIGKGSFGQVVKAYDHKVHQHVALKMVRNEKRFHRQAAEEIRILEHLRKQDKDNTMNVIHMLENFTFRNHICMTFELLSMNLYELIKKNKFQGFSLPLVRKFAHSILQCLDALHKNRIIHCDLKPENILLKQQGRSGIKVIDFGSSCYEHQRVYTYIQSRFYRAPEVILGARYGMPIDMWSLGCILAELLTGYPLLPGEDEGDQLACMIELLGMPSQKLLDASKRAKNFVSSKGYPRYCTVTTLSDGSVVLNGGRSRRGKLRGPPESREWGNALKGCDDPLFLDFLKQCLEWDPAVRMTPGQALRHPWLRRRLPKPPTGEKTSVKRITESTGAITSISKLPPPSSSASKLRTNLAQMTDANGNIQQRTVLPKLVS
# [17] = target: T7, Dual specificity tyrosine-phosphorylation-regulated kinase 2 (Homo sapiens); conditions: at 10 µM
# [18] = target: Epidermal growth factor receptor (Homo sapiens) (UniProt P00533); conditions: at 1 µM
# Epidermal growth factor receptor (Homo sapiens), sequence (P00533 whole entry): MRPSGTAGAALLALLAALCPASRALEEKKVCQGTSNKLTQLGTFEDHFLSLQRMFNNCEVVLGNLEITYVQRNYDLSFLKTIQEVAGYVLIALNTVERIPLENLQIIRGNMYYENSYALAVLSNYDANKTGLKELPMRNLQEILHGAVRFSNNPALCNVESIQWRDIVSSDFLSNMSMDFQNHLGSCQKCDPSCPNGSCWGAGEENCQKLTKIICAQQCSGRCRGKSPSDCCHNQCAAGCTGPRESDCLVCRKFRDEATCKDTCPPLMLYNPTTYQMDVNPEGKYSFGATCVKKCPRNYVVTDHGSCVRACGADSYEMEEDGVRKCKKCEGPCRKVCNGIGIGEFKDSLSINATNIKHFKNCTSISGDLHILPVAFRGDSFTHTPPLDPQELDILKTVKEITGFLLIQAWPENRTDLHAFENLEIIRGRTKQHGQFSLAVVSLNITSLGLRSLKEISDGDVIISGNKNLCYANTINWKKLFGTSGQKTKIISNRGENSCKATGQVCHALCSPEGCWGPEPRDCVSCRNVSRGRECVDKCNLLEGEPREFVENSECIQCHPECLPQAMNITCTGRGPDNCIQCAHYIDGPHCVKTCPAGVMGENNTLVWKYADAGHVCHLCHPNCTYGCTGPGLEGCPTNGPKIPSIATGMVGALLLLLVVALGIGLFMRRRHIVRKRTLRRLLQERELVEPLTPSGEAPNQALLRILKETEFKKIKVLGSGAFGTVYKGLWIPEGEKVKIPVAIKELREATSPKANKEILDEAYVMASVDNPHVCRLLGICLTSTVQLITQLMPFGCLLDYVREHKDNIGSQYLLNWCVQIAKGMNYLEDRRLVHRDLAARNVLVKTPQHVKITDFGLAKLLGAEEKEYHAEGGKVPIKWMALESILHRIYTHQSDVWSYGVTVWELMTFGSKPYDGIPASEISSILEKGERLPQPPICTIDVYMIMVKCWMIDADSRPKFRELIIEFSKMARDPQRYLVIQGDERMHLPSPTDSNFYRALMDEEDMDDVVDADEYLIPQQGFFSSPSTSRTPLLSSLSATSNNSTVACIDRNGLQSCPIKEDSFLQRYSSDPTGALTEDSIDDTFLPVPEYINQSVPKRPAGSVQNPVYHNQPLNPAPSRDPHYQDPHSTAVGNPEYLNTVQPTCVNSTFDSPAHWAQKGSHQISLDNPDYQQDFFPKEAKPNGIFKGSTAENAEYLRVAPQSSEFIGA
smiles,measurement,setting,value
O=c1cc(N2CCOCC2)oc2c(-c3ccccc3)cccc12,residual activity,[1],76%
same,residual activity,[2],134%
same,residual activity,[3],130%
CCCCc1c(-c2ccc(OC)cc2)[nH]c2nccnc12,residual activity,[4],101%
same,residual activity,[5],100%
same,residual activity,[6],72%
same,residual activity,[1],106%
same,residual activity,[7],71%
same,residual activity,[8],59%
same,residual activity,[9],79%
same,residual activity,[10],80%
same,residual activity,[11],29%
same,residual activity,[12],3%
same,residual activity,[13],87%
same,residual activity,[14],82%
same,residual activity,[15],74%
O=C(Nc1ccc(Cl)cc1)c1ccccc1NCc1ccncc1,residual activity,[5],119%
same,residual activity,[6],74%
same,residual activity,[8],36%
same,residual activity,[9],99%
same,residual activity,[10],99%
N#C/C(=C\c1ccc(O)c(O)c1)C(=O)NCc1ccccc1,residual activity,[6],69%
same,residual activity,[1],88%
same,residual activity,[7],119%
same,residual activity,[16],87%
same,residual activity,[17],73%
same,residual activity,[18],125%
same,residual activity,[14],101%
c1ccc(-c2cnc(Nc3ccc(OCCN4CCCC4)cc3)s2)cc1,residual activity,[6],108%
same,residual activity,[1],54%
same,residual activity,[7],100%
same,residual activity,[8],48%
same,residual activity,[9],31%
same,residual activity,[10],4%
same,residual activity,[17],62%
same,residual activity,[11],77%
same,residual activity,[12],60%
same,residual activity,[15],104%
